Compounds with a hit are over-represented: about 2.4% of the library has one in this group of screens.
Pf Dd2 inh: P. falciparum Dd2 growth inhibition | SYBR Green, 72 h; active compounds read low | activity change, % at 10 µM | 94,000 tested, 2.3% active | AID 1159554; in the data active = activity change below about -80%; inconclusive = no clear call, values can overlap the other calls
C diff growth: inhibitors of Clostridium difficile growth; Clostridium difficile clinical isolate growth, OD600, 24 h; active compounds read low; 86,000 tested, 0.25% active; growth activity, negative = inhibition, % at 16 µg/mL (by protocol);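 active = mean growth activity at or below -80% and every replicate also at or below -80%; inconclusive = mean at or below -80% but some replicate above -80%; inactive = mean growth activity above -80%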;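 also: 0% = DMSO wells and -100% = levofloxacin 16 µg/mL wells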
An asterisk follows results filed as active; ? = inconclusive; . = no result given; ! = not active in a repeat.

SMILES	Pf Dd2 inh	C diff growth
COc1cccc(S(=O)(=O)Nc2ccc3c(c2)OC[C@H](C)NC[C@@H](C)[C@@H](OC)CN(C)C3=O)c1	17.3	0.8
C[C@@H]1CN([C@H](C)CO)C(=O)c2cc(NC(=O)Cc3cn(C)c4ccccc34)ccc2O[C@H]1CN(C)C(=O)NC1CCCCC1	-22.0	2.1
C[C@H]1CCCCO[C@@H](CN(C)Cc2ccccc2)[C@@H](C)CN([C@@H](C)CO)C(=O)c2cc(NC(=O)Nc3ccc(F)cc3)ccc2O1	-86.0*	5.1
COCC(=O)N1CC2(C1)[C@@H](c1ccc(-c3ccc(F)cc3)cc1)[C@@H](CO)N2C(C)=O	-12.5	-2.8
COc1ccccc1-c1ccc2c(c1)O[C@@H](CN(C)S(=O)(=O)c1ccc(C)cc1)[C@H](C)CN([C@H](C)CO)S2(=O)=O	-83.8*	7.9
C[C@H](O)C#Cc1ccc2c(c1)O[C@@H](CN(C)C(=O)CC1CC1)[C@@H](C)CN([C@H](C)CO)S2(=O)=O	.	2.6
COc1ccc(CN(C)C[C@H]2Oc3c(NC(=O)c4ccc(-c5nccs5)cc4)cccc3C(=O)N([C@@H](C)CO)C[C@@H]2C)cc1	-65.9	32.7
C[C@H]1CN([C@@H](C)CO)C(=O)c2ccccc2-c2ccccc2CO[C@H]1CN(C)Cc1ccc(C(F)(F)F)cc1	-92.1*	6.6
COc1ccc(S(=O)(=O)Nc2ccc3c(c2)C(=O)N([C@H](C)CO)C[C@H](C)[C@@H](CN(C)Cc2ccc(Cl)c(Cl)c2)OCCCC[C@H](C)O3)cc1	-62.3	.
C[C@@H]1CN([C@H](C)CO)C(=O)Cc2cc(NC(=O)Nc3ccc4c(c3)OCO4)ccc2O[C@@H]1CN(C)Cc1ccc2c(c1)OCO2	-0.4	6.6
Cc1ccc(S(=O)(=O)Nc2ccc3c(c2)C(=O)N([C@H](C)CO)C[C@@H](C)[C@H](CN(C)Cc2ccc4c(c2)OCO4)OCCCC[C@H](C)O3)cc1	-68.6	1.1
COc1ccc2c3c(n(C)c2c1)[C@H](CO)N(C(=O)C1CC1)CC31CCN(C(=O)Nc2cccc(F)c2)CC1	-81.9*	16.1
C[C@H](CO)N1C[C@H](C)[C@H](CN(C)S(=O)(=O)c2ccc(F)cc2)Oc2c(NC(=O)c3ccc(-c4nccs4)cc3)cccc2C1=O	-37.8	-6.5
COc1ccccc1-c1ccc2c(c1)O[C@@H](CN(C)S(=O)(=O)c1ccc(F)cc1)[C@H](C)CN([C@@H](C)CO)S2(=O)=O	-82.1*	1.1
CCCc1cn(CC[C@H]2CC[C@H](NS(=O)(=O)c3ccccc3Cl)[C@H](CO)O2)nn1	-0.8	1.3
C[C@@H]1CN([C@@H](C)CO)C(=O)c2cc(NS(=O)(=O)c3cccs3)ccc2O[C@@H](C)CCCCO[C@@H]1CN(C)C(=O)Nc1ccc(F)cc1	-66.8	-7.4
COc1ccc(-c2ccc(C3[C@@H]4CN(S(=O)(=O)c5cccc(C)c5)C[C@H]3N4)cc2)cc1 (stereo partly drawn)	-85.8*!	-4.3
C[C@@H]1CN([C@H](C)CO)C(=O)c2ccccc2-c2ccccc2CO[C@@H]1CN(C)Cc1ccc(C(=O)O)cc1	7.3	.
CCCc1cn(CC[C@@H]2CC[C@@H](NS(=O)(=O)c3ccc(-c4ccccc4)cc3)[C@@H](CO)O2)nn1	-91.4*	-6.9
Cc1ccc(-c2ccc3c(c2)O[C@H](CN(C)Cc2ccncc2)[C@@H](C)CN([C@H](C)CO)S3(=O)=O)cc1	-89.5*	0.2
O=C(C[C@@H]1CC[C@@H](NC(=O)c2ccncc2)[C@H](CO)O1)NCC1CC1	.	0.4
CCCNC(=O)N1CC2(CCN(S(C)(=O)=O)CC2)c2c(n(C)c3cc(OC)ccc23)[C@H]1CO	1.9	-2.6
C[C@H]1CCCCO[C@H](CN(C)Cc2ccccc2)[C@@H](C)CN([C@@H](C)CO)C(=O)c2cc(NC(=O)Nc3ccc(C(F)(F)F)cc3)ccc2O1	-37.6	20.6
Cc1ccc(S(=O)(=O)Nc2ccc3c(c2)C(=O)N([C@@H](C)CO)C[C@@H](C)[C@@H](CN(C)C(=O)Nc2ccc(F)cc2)OCCCC[C@H](C)O3)cc1	-72.1	.
O=C(Cc1ccccn1)N[C@@H]1CC[C@@H](CC(=O)N2CCCCC2)O[C@H]1CO	8.4	8.1
SMILES	Pf Dd2 inh	C diff growth
C[C@H]1CCCCO[C@H](CN(C)CC2CCCCC2)[C@@H](C)CN([C@@H](C)CO)C(=O)c2cc(NC(=O)Nc3ccc(F)cc3)ccc2O1	-83.0*	5.4
C[C@@H]1CCCCO[C@H](CN(C)C(=O)Nc2ccc3c(c2)OCO3)[C@H](C)CN([C@H](C)CO)C(=O)c2cc(NC(=O)Nc3ccc(F)cc3)ccc2O1	-88.4*	-2.7
Cc1ccc(S(=O)(=O)Nc2ccc3c(c2)C(=O)N([C@@H](C)CO)C[C@H](C)[C@H](CN(C)C(=O)Nc2c(C)noc2C)OCCCC[C@H](C)O3)cc1	1.4	1.7
C[C@H](NC(=O)N(C)C[C@H]1OCc2ccccc2-c2c(n(C)c3ccccc23)C(=O)N([C@@H](C)CO)C[C@@H]1C)c1ccccc1	-80.8*	35.5
C[C@@H]1CN([C@H](C)CO)C(=O)c2cc(C#CCc3ccccc3)cnc2O[C@@H]1CN(C)CC1CC1	-81.4*	.
COc1ccccc1NC(=O)N(C)C[C@@H]1Oc2ncc(C#CC(C)C)cc2C(=O)N([C@@H](C)CO)C[C@H]1C	-82.3*	-2.9
COc1ccc(S(=O)(=O)N[C@H]2CC[C@@H](CCn3cc(C(C)C)nn3)O[C@H]2CO)cc1	-9.0	.
COc1ccc2c3c(n(C)c2c1)[C@H](CO)N(Cc1ccncc1)CC31CCN(C(=O)Cc2ccncc2)CC1	-87.4*	14.2
COc1ccccc1-c1cccc(-c2nc(C(=O)Nc3nccs3)cc3c2[C@H](CCO)N(C(=O)CC2CC2)C3)c1	-85.6*	2.4
CCNC(=O)c1cc2c(c(-c3cccc(-c4ccccc4F)c3)n1)[C@@H](CCO)N(C(=O)CC1CC1)C2	-77.0	65.9
Cc1noc(C)c1NC(=O)N(C)C[C@@H]1Oc2c(NC(=O)CCCCCC(=O)Nc3ccccc3N)cccc2C(=O)N([C@@H](C)CO)C[C@@H]1C	30.5	-5.4
C[C@@H]1CN([C@H](C)CO)C(=O)c2cc(NC(=O)CCCN(C)C)ccc2O[C@@H](C)CCCCO[C@@H]1CN(C)Cc1ccc(C(F)(F)F)cc1	-86.7*	6.1
C[C@H]1CN([C@@H](C)CO)C(=O)c2ccccc2-c2ccccc2CO[C@@H]1CN(C)Cc1ccc(C(F)(F)F)cc1	-26.4	65.7
CCNC(=O)Nc1ccc2c(c1)C(=O)N(C)[C@@H]1CC[C@H](CC(=O)NCc3ccc(F)cc3)O[C@@H]1CO2	2.0	0.4
COc1ccccc1CNC(=O)C[C@H]1C[C@H]2c3cc(NS(C)(=O)=O)ccc3O[C@H]2[C@@H](CO)O1	22.3	0.9
C[C@H](CO)N1C[C@H](C)[C@H](CN(C)S(C)(=O)=O)Oc2c(NC(=O)NC3CCCCC3)cccc2C1=O	5.5	-0.1
CO[C@H]1CN(C)C(=O)c2cc(NC(=O)Nc3ccc(Cl)c(Cl)c3)ccc2OC[C@@H](C)NC[C@@H]1C	-55.6	-95.9*
C[C@H](CO)N1C[C@H](C)[C@@H](CN(C)C(=O)NC2CCCCC2)Oc2c(NC(=O)c3ccc(-c4nccs4)cc3)cccc2C1=O	2.7	.
O=C(Nc1ccccc1F)N1C[C@H]2[C@@H](c3ccccc31)[C@@H](CO)N2C(=O)C1CCCCC1	-1.7	-1.1

Source: PubChem BioAssay (Broad Institute)
